These results are taken from PubChem BioAssay (Tox21).

Structures are written as SMILES. Records with an inconclusive call do not appear. Activity calls are given as the source filed them. The call rests on the fitted dose curve; in most records, active means well fitted cell-killing curve with a large enough effect in the repeat runs; inconclusive means weak or mixed curves, or effect the other way; inactive means flat fitted curve, though single readings scatter.
On the % scale 0 is the no-effect control and ±100 the full control effect.

The nature of this experiment: qHTS assay to identify small molecule antagonists of the androgen receptor (AR) signaling pathway using the MDA cell line in the presence of 0.5 nM R1881 - cell viability counter screen (AID 1259242). Further: nearly all actives have a fitted effect of over 45% in size. Conditions: MDA-kb2 viability, CellTiter-Fluor protease fluorescence, 16 h; series mostly up to 92.4 µM; viability change, negative = cytotoxic: at the top concentration. The source says:
U.S. Tox21 Program National Center for Advancing Translational Sciences [NCATS] NIH Chemical Genomics Center [NCGC] U.S. Environmental Protection Agency [EPA] National Institutes of Environmental Health Sciences [NIEHS] National Toxicology Program [NTP] U.S. Food and Drug Administration [FDA] Tox21 Assay Overview: Androgen receptor (AR) is an important member of the nuclear receptor family. Its signaling plays a critical role in AR-dependent prostate cancer and other androgen related diseases. Considerable attention has been given in the past decades to develop methods to study and screen for the environmental chemicals that have the potential to interfere with metabolic homeostasis, reproduction, developmental and behavioral functions. Therefore AR binding assay for screening androgen antagonists can be used to identify potential endocrine disruptors. MDA-kb2 cells (from ATCC, deposited by Wilson et al.) were used to screen for AR inhibitors against Tox21 compound libraries. These cells are human breast carcinoma cells that were stably transfected with a luciferase reporter gene under control of the MMTV promoter that contains response elements for both androgen receptor (AR) and glucocorticoid receptor (GR). The current screening for identification of AR inhibitors against Tox21 libraries used lower concentration of (0.5 nM) R1881 as a stimulator. The cytotoxicity of the Tox21 compound libraries against MDA-kb2 cell line was tested by measuring live-cell protease activity using CellTiter-Fluor assay in the same wells.
Tox21 Assay Protocol Summary: MDA-kb2 cells (cells cultured without CO2) were dispensed at 3,000 cells/well in 4 uL of culture medium into white wall/solid-bottom 1536-well plates (Corning Life Sciences, Corning, NY) using a Multidrop Combi (ThermoFisher Scientific, Waltham, MA) dispenser. After the assay plates were incubated at a 37C and 0% CO2 for 5 hr, 23 nL of compounds dissolved in DMSO, positive controls or DMSO only was transferred to the assay plate by a Pintool station (Kalypsys, San Diego, CA). The transfer of compounds was followed by the addition of 1 uL of 0.5 nM (final concentration) agonist (R1881)/culture medium using a Flying Reagent Dispenser (FRD, Aurora Discovery, San Diego, CA). The plates were incubated at 37C and 0% CO2 for 16 hr. For cytotoxicity assay, 1 uL of CellTiter-Fluor reagent (Promega Corporation, Madison, WI) was added to each well using the FRD and after 30 min incubation at 37C and 0% CO2, The fluorescence intensity was measured using ViewLux plate reader (PerkinElmer, Shelton, CT).
Consider `CCCCN(CCO)CCO`, for which the “viability change, negative = cytotoxic” value is 0.867% (inactive).
For the compound `Cc1cc(C)c(NC(=O)CN(CC(=O)O)CC(=O)O)c(C)c1Br`, the “viability change, negative = cytotoxic” value was 1.62% [at 42.5 µM] (inactive).
For the compound `CCCCCCOC(=O)c1ccccc1O`, the “viability change, negative = cytotoxic” value was -3.73% (inactive).
With `NS(=O)(=O)c1cc2c(cc1C(F)(F)F)NC(Cc1ccccc1)NS2(=O)=O` (stereo not given), the “viability change, negative = cytotoxic” value was 1.13% [at 42.5 µM] (inactive).
`C=C(C)C1CC=C(C)C(O)C1` (stereo not given): the “viability change, negative = cytotoxic” value was 1.26% (inactive).
Take `CC(C)CCCC(C)CCCC(C)CCCCC(C)CCCC(C)CCCC(C)C` (stereo not given): the “viability change, negative = cytotoxic” value is 5.28% [at 42.5 µM] (inactive).
For the compound `O=C(O)Cc1cc(I)c(Oc2cc(I)c(O)c(I)c2)c(I)c1`, the “viability change, negative = cytotoxic” value is -0.617% [at 42.5 µM] (inactive).
As for `c1ccc(SCCSc2ccccc2)cc1`, the “viability change, negative = cytotoxic” value was 1.6% (inactive).
`N#CC1(O)CCCCC1`: the “viability change, negative = cytotoxic” value was 2.43% (inactive).
For `CC(=O)c1ccc(C)cc1`, the “viability change, negative = cytotoxic” value was 3.76% (inactive).
As to `C=C(C)C(=O)NCCCN(C)C`, the “viability change, negative = cytotoxic” value is 2.35% (inactive).
For the compound `CSc1ccc(C=O)cc1`, the “viability change, negative = cytotoxic” value is 3.55% (inactive).
Next, `O=C(O)C(O)[C@H](O)[C@@H](O)[C@H](O)[C@H](O)CO` (stereo not given in full): 3.23% (inactive); `CC(C)c1cccc(O)c1`: 3.29% (inactive).
As to `Cn1ccc2cc3c(cc21)CCN3C(=O)Nc1cccnc1`, the viability change, negative = cytotoxic was -1.94% [at 19 µM] (inactive).
With `CO[Si](OC)(OC)OC`, the “viability change, negative = cytotoxic” value is 0.271% (inactive).
The same measure for `COCc1ccc(COC)cc1`: 5.23% (inactive); for `COc1cc(C(=O)N2CCOCC2)cc(OC)c1OC`: -2.18% [at 42.5 µM] (inactive).
The same measure for `CC(C=O)Cc1ccc(C(C)C)cc1` (stereo not given): 7.57% (inactive); for `CC(C)COC(=O)C(C)C`: 4.52% (inactive); for `NCCN1CCNC1=O`: -4.19% (inactive).
`[O-][N+](=Nc1ccccc1)c1ccccc1`: the “viability change, negative = cytotoxic” value was 0.363% (inactive).
For the compound `CCCCCCCCN(C)CCCCCCCC`, the “viability change, negative = cytotoxic” value was 1.03% (inactive).
Take `CCCC(C)CO` (stereo not given): the “viability change, negative = cytotoxic” value was 0.428% (inactive).
Take `O=C(O)c1ccccc1-c1ccc(C(F)(F)F)cc1`: the “viability change, negative = cytotoxic” value was -2.71% [at 42.5 µM] (inactive).
Consider `N[C@@H](CS)C(=O)O`, for which the “viability change, negative = cytotoxic” value was 5.95% (inactive).
Turning to `CCCCCCCCCCCCCCCCCC(=O)OCCCCCCCCCCCCCC(C)C`, the “viability change, negative = cytotoxic” value was 1.08% (inactive).
Next, `Nc1ccc2cc(S(=O)(=O)O)ccc2c1`: -6.33% (inactive); `CCC(=O)/C=C/c1ccc(OC)cc1`: 7.4% (inactive); `Nc1nc2c(ncn2CCC(CO)CO)c(=O)[nH]1`: -2.69% [at 42.5 µM] (inactive).
Turning to `CCC(C)OC(=O)N1CCCCC1CCO` (stereo not given), the “viability change, negative = cytotoxic” value is 1.15% (inactive).
As for `CC(=O)O[C@H](CC(=O)[O-])C[N+](C)(C)C`, the “viability change, negative = cytotoxic” value was 4.41% (inactive).
The same measure for `C=C(C)C(=O)OCCC(C)OC(=O)C(=C)C` (stereo not given): 0.933% (inactive); for `Cc1c(F)cc2c(=O)c(C(=O)O)cn3c2c1CCC3C` (stereo not given): -1.02% [at 42.5 µM] (inactive); for `COC(=O)CCCCCCCCC(=O)OC`: 0.695% (inactive).
For `C=CC(=O)N1CCOCC1`, the “viability change, negative = cytotoxic” value was 1.15% (inactive).
Next, `COC(=O)[C@H]1[C@H]2C[C@@H]3c4[nH]c5cc(OC)ccc5c4CCN3C[C@H]2C[C@@H](OC(=O)COc2ccc(OC)cc2)[C@@H]1OC`: -0.64% [at 42.5 µM] (inactive).
`CC(=O)NC(Cc1ccccc1)C(=O)O` (stereo not given): the “viability change, negative = cytotoxic” value was -1.7% [at 42.5 µM] (inactive).
The same measure for `CC(C)(C)OC(=O)N1C[C@@H](F)C[C@H]1C(=O)O`: -0.602% (inactive); for `CO[Si](CCCNCCC[Si](OC)(OC)OC)(OC)OC`: -0.366% (inactive).
